Experimental findings from PubChem BioAssay (NCATS) are described below.

Values joined by “and” are separate entries in the source; they are usually repeats but may differ in a detail not shown here. Equal values may be shown once. Records with an inconclusive call do not appear. Values without a mark were called inactive. Active and inactive are the calls of the source. The call rests on the fitted dose curve; in most records, active means well fitted curve in the direction sought with a large enough effect; inconclusive means small, poorly fitted or top-dose-only effect, or another doubt; inactive means no such curve, though single readings can be large; an effect the other way counts as inactive or inconclusive.

Assay [1] is described as follows: Quantitative highthroughput screen to assess conditional lethalithy of NOMO1 cells grown in RPMI1640 with untreated serum (RPMI+s) (AID 1963876). Further: nearly all actives have a fitted effect of over 35% in size. Further: potency means the concentration at half of the fitted maximal effect.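 On viability: 100% = DMSO wells and 0% = empty wells without cells.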 An outline of the steps:
(§1)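 Each medium arm—HPLM with 10% dialyzed FBS, or RPMI1640 with 5 mM glucose and 10% untreated or dialyzed FBS—was screened against an 11-point, 3-fold compound titration for 48 h at 37 °C, with CellTiter-Glo luminescence as endpoint.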

The nature of assay [2]: Quantitative highthroughput screen to assess conditional lethalithy of NOMO1 cells grown in Human Plasma-Like Medium with dialyzed fetal bovine serum (HPLM+ds) (AID 1963878). Further: nearly all actives have a fitted effect of over 35% in size. Further: potency means the concentration at half of the fitted maximal effect.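 On viability: 100% = DMSO wells and 0% = empty wells on each plate.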 An outline of the steps: as §1
Assay [3] can be described thus: Quantitative highthroughput screen to assess conditional lethalithy of SEM cells grown in Human Plasma-Like Medium with dialyzed fetal bovine serum (HPLM+ds) (AID 1963882). Further: nearly all actives have a fitted effect of over 35% in size. Further: potency means the concentration at half of the fitted maximal effect. On viability: series mostly up to about 46 µM. An outline of the steps:
as §1

Assay [4] can be described thus: Cellular viability qHTS for adrenocortical cancer (ACC) cell line SW-13 (AID 1963989).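 Further: cells grown in serum-free medium with ITS supplement; on the % scale 0 is the no-effect control and ±100 the full control effect; nearly all actives have a fitted effect of over 65% in size.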 The conditions noted are these: SW-13 ACC cells viability, CellTiter-Glo, 48 h; activity (max response): active compounds read low. In outline: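 IC50 and maximal-response values come from four-parameter logistic fits of titration data. SW-13 cells in serum-free medium received compounds (up to 46 uM final) for 48 h before CellTiter-Glo luminescence.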

Assay [5] can be described thus: Cellular viability qHTS for adrenocortical cancer (ACC) cell line NCI-H295R (AID 1963990).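 Further: 0% = DMSO only wells and -100% = full killing with cytotoxic reference compound; nearly all actives have a fitted effect of over 60% in size.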 An outline of the steps: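 Adrenocortical carcinoma cells, suspended at 300 000 cells/mL in serum-free DMEM plus ITS, rested overnight before pin transfer of compound. After two days' incubation, ATP-dependent luminescence was recorded and curve-fitted.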
Assay [6] in a line: Quantitative highthroughput screen to assess conditional lethalithy of P12 Ichikawa cells grown in RPMI1640 with dialyzed fetal bovine serum (RPMI+ds) (AID 1963880). Further: nearly all actives have a fitted effect of over 35% in size. Further: potency means the concentration at half of the fitted maximal effect.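 On viability: 100% = DMSO wells and 0% = empty wells on each plate.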 The settings on record: Potency: P12-Ichikawa viability. An outline of the steps:
as §1

A short description of assay [7]: Quantitative highthroughput screen to assess conditional lethalithy of P12 Ichikawa cells grown in RPMI1640 with untreated serum (RPMI+s) (AID 1963881). Further: nearly all actives have a fitted effect of over 35% in size. Further: potency means the concentration at half of the fitted maximal effect.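 On viability: series mostly up to about 46 µM; 100% = DMSO wells and 0% = empty wells without cells.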 The conditions noted are these: Potency: viability. In outline: as §1
Assay [8] can be described thus: Quantitative highthroughput screen to assess conditional lethalithy of SEM cells grown in RPMI1640 with unreated serum (RPMI+s) (AID 1963883). Further: nearly all actives have a fitted effect of over 35% in size. Further: potency means the concentration at half of the fitted maximal effect.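 On viability: 100% = DMSO wells and 0% = empty wells without cells.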 In outline:
as §1

A short description of assay [9]: Quantitative highthroughput screen to assess conditional lethalithy of SEM cells grown in RPMI1640 with dialyzed fetal bovine serum (RPMI+ds) (AID 1963884). Further: nearly all actives have a fitted effect of over 35% in size. Further: potency means the concentration at half of the fitted maximal effect.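 On viability: series mostly up to about 46 µM; 100% = DMSO control wells and 0% = empty wells without cells.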 In outline:
as §1

A short description of assay [10]: Quantitative highthroughput screen to assess conditional lethalithy of P12 Ichikawa cells grown in Human Plasma-Like Medium with dialyzed fetal bovine serum (HPLM+ds) (AID 1963879). Further: nearly all actives have a fitted effect of over 35% in size. Further: potency means the concentration at half of the fitted maximal effect. On viability: series mostly up to about 46 µM. The settings on record: Potency: viability. In outline: as §1
The nature of assay [11]: Quantitative highthroughput screen to assess conditional lethalithy of NOMO1 cells grown in RPMI1640 with dialyzed fetal bovine serum (RPMI+ds) (AID 1963877). Further: potency means the concentration at half of the fitted maximal effect; nearly all actives have a fitted effect of over 30% in size. An outline of the steps: as §1

As for `CC(=O)Oc1cc2c(s1)CCN(C(C(=O)C1CC1)c1ccccc1F)C2` (configuration not stated), the Potency was 14800 nM (active) in [1], 4690 nM (active) in assay [2] and 18700 nM (active) in assay [3]. In assay [4], the activity (max response) was -22.6% and -6.86%. Besides, in assay [5], the Potency entry was “inactive”.
Take `CC(=O)O[C@H]1C[C@@H]2CC[C@H]3[C@H]4C[C@H]([N+]5(C)CCCCC5)[C@@H](OC(C)=O)[C@@]4(C)CC[C@@H]3[C@@]2(C)C[C@H]1[N+]1(C)CCCCC1`: the Potency result in [1], in assay [2], in [6], in assay [7], in assay [3] and in assay [8] was “inactive” throughout. Further, the Potency result in assay [9] and in assay [5] was “inactive” in each case. Further, in assay [4], the activity (max response) is 7.56%.
For `C[C@@]12C(=O)OC(=O)[C@@]1(C)C1CCC2O1`, the Potency in [1] was 8330 nM (active); in assay [2] it was 6620 nM (active); in assay [6] it was 9350 nM (active); in assay [7], 9350 nM (active); in assay [3], 8330 nM (active); in assay [8] it was 6620 nM (active). In addition, the Potency in assay [9] was 5260 nM (active).
Consider `NC(N)=Nc1nc(CSCCC(N)=NS(N)(=O)=O)cs1`, for which the Potency entry in assay [1], in assay [2], in assay [10], in assay [6], in [7] and in assay [3] was “inactive” in each case. The Potency result in assay [8] and in [9] was “inactive” throughout.
Turning to `NS(=O)(=O)OC[C@@H]1C[C@@H](n2ccc3c(N[C@H]4CCc5ccccc54)ncnc32)C[C@H]1O`, the Potency in assay [1] is 526 nM (active); in assay [2], 590 nM (active); in [10] it was 2960 nM (active); in assay [6], 1660 nM (active); in assay [3], 1480 nM (active); in assay [8] it was 1480 nM (active). In addition, the Potency in assay [9] was 1320 nM (active).
With `COc1ccc(-c2ccc3c(N4CCOC[C@H]4C)nc(N4CCOC[C@H]4C)nc3n2)cc1CO`, the Potency in assay [1] and in assay [10] was 18700 nM (active) each time.
Regarding `CCC(=O)O[C@]1(C(=O)CO)CC[C@H]2[C@@H]3CCC4=CC(=O)CC[C@]4(C)[C@@H]3CC[C@@]21C`, the Potency entry in assay [1] is “inactive”. In addition, the Potency in assay [11] is 10500 nM (active); in assay [8], 743 nM (active); in assay [9], 1180 nM (active).
Turning to `Cn1cc(-c2cnn3c(N)c(Br)c([C@H]4CCCNC4)nc23)cn1`, the Potency in assay [1] is 2090 nM (active); in assay [2], 1320 nM (active); in assay [10], 2960 nM (active); in assay [3] it was 935 nM (active); in [8] it was 2350 nM (active); in assay [9], 1050 nM (active).
With `O=C(C=CC#Cc1cccc(NS(=O)(=O)c2ccccc2)c1)NO`, the Potency in assay [1] was 3720 nM (active); in [2], 3320 nM (active); in assay [10], 2350 nM (active); in assay [6] it was 2090 nM (active); in [7], 2090 nM (active); in assay [3], 2640 nM (active). The Potency in assay [8] is 2960 nM (active); in assay [9], 2350 nM (active).
Take `CC(=CC(=O)Nc1ccccc1C(=O)O)c1ccc2ccccc2c1`: the Potency result in [1], in [2], in assay [10] and in [6] was “inactive” in each case. Besides, the Potency in assay [8] was 23500 nM (active).
Turning to `COc1cc2nc(N3CCN(C(=O)C4COc5ccccc5O4)CC3)nc(N)c2cc1OC` (configuration not stated), the Potency entry in assay [1], in assay [6], in assay [7], in assay [3], in assay [8] and in [9] was “inactive” each time.
`CC(=O)C1=C(O)C=C2Oc3c(C(C)=O)c(O)c(C)c(O)c3C2(C)C1=O` (configuration not stated): the Potency in [1] is 296 nM (active); in assay [10], 1480 nM (active); in [6], 2960 nM (active); in assay [7], 1320 nM (active). In [8], the Potency entry is “inactive”.
`CCCNC(=O)[C@H]1O[C@H]1C(=O)N[C@H](C(=O)N1CCC[C@@H]1C(=O)OC)C(C)CC` (some centres not stated): the Potency in [1] is 13200 nM (active); in assay [6], 16600 nM (active); in assay [7] it was 16600 nM (active); in assay [3], 20900 nM (active); in assay [8], 14800 nM (active); in assay [9] it was 16600 nM (active).
For the compound `FC(F)(F)c1ccc(C=Cc2nc(COc3ccc(CCCCn4ccnn4)cc3)co2)cc1`, the Potency is 2350 nM (active) in assay [1], 935 nM (active) in assay [10] and 9.3 nM (active) in assay [9]. Also, the Potency result in assay [3] is “inactive”.
On to `CC(C)(N)C(=O)N[C@H](COCc1ccccc1)C(=O)N1CCC2(CC1)CN(S(C)(=O)=O)c1ccccc12`, for which the Potency entry in [1] and in assay [5] was “inactive” each time. The Potency in [6] was 23500 nM (active); in assay [7], 26400 nM (active). In assay [4], the activity (max response) is -9.29%.
As to `OCCN1C[C@H](O)[C@@H](O)[C@H](O)[C@@H]1CO`, the Potency in [1] was 105 nM (active); in assay [10], 2640 nM (active); in [6] it was 2960 nM (active); in [7], 2640 nM (active). Besides, the Potency result in assay [3], in [8] and in assay [9] was “inactive” in each case.
With `O=C1c2ccccc2-c2n[nH]c3cccc1c23`, the Potency was 14800 nM (active) in assay [1], 16600 nM (active) in assay [6] and 16600 nM (active) in [7]. Besides, the activity (max response) in [4] is -13.1%.
For `CCc1cc(C(C)=NOCc2ccc(C3CCCCC3)c(C(F)(F)F)c2)ccc1CN1CC(C(=O)O)C1`, the Potency is 8330 nM (active) in assay [1]; 7430 nM (active) in [6]; 9350 nM (active) in assay [7]; 7430 nM (active) in [3]; 13200 nM (active) in [8].
For `COC(=O)[C@H](c1ccccc1Cl)N1CCc2sccc2C1`, the Potency in assay [1] was 1050 nM (active); in assay [10], 8330 nM (active); in assay [6] it was 11800 nM (active); in assay [7], 9350 nM (active). The Potency result in assay [3], in [8], in assay [9] and in assay [5] was “inactive” in each case. For the same compound, the activity (max response) in assay [4] was -22.7%.
With `CCCCCCCCCCCC1=C(O)C(=O)C=C(O)C1=O`, the Potency in assay [1] was 332 nM (active); in [10] it was 2090 nM (active); in [6], 3320 nM (active); in [7], 2090 nM (active). Further, the Potency entry in assay [3], in assay [8] and in [5] was “inactive” in each case. Further, the activity (max response) in assay [4] was -2.06%.
In the case of `CC(C)(C)[C@H](NC(=O)c1ccc(N)c(Cl)c1)C(=O)N1CCC[C@@H]1C(=O)N[C@H](C#N)CC(=O)O`, the Potency in [1] is 105 nM (active); in assay [6] it was 1050 nM (active); in [7] it was 418 nM (active). The viability is 92.8% [at 3.51 µM] in assay [8] and 105% [at 3.51 µM] in [9].
As to `CC(=O)O[C@]1(C(C)=O)CC[C@H]2[C@@H]3C=C(Cl)C4=CC(=O)[C@@H]5C[C@H]5[C@]4(C)[C@@H]3CC[C@@]21C`, the Potency in assay [1] is 590 nM (active); in assay [10], 2960 nM (active); in [6], 2350 nM (active); in [7] it was 2960 nM (active). Also, the Potency result in [3], in assay [8] and in [9] was “inactive” each time.
